We go through three compounds from PubChem BioAssay (EPA / NIEHS).

SMILES strings stand for the structures. Where “and” joins values, the source holds several entries; their conditions need not be identical. Identical values can stand only once. Some compounds were tested as several samples or in several runs, with calls that do not always agree. Calls of active or inactive are those of the source. How the source made its calls: active means hit-call score of the fitted dose curve at least 0.9, where 1 is the maximum; inactive means score below 0.9.

The target of assay [1] is Bile acid receptor (Homo sapiens) (UniProt Q96RI1). Nature of the assay: ATG_IR1_CIS: Attagene CIS-FACTORIAL HepG2 Assay for human Nuclear Receptor Subfamily 1 Group H Member 4 (NR1H4), IR1 submotif (AID 2282946). Particulars: IR1 reporter transcription, actives raise or lower the signal. The procedure, abridged: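 HepG2 cells transiently transfected with multiplexed cis-element reporter units read endogenous transcription factor activity. After 24 h compound exposure, reporter mRNA was quantified by RT-PCR, fluorescent labelling, HpaI digestion and capillary electrophoresis; bidirectional fitting versus DMSO baseline.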
Chain of Bile acid receptor (Homo sapiens) (Q96RI1 whole entry, looked up): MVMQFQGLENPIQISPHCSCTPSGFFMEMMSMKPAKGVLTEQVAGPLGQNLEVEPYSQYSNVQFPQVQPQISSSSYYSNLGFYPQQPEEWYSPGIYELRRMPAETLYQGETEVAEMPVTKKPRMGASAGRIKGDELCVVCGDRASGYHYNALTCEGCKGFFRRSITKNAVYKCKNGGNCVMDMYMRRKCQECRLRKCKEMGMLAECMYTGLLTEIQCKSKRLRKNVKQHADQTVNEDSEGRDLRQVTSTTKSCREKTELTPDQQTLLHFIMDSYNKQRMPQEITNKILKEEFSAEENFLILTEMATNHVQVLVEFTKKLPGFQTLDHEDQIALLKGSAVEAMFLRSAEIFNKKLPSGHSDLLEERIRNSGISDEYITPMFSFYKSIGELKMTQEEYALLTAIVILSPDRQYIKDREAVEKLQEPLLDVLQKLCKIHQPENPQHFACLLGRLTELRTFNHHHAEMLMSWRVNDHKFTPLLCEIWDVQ

Assay [2] in a line: ATG_GRE_CIS: Attagene CIS-FACTORIAL HepG2 Assay for human Glucocorticoid Response Elements (GRE) (AID 2282947). Particulars: HepG2 GRE cis-reporter, Attagene multiplex mRNA; actives raise or lower the signal. Summed up: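 Multiplexed cis-reporter mRNA induction, HepG2, 24 h post-dose. RT-PCR, FAM-labelled, HpaI-digested amplicons by CE. Bidirectional fit vs DMSO.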
Assay [3] is described as follows: ATG_ISRE_CIS: Attagene CIS-FACTORIAL HepG2 Assay for human Interferon Regulatory Factor 1 (IRF1) binding to an Interferon-Stimulated Response Element (ISRE) (AID 2282948). The following applies: HepG2 ISRE cis-reporter (Attagene), mRNA transcription readout; actives raise or lower the signal. Summed up: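 Multiplexed mRNA reporter readout in human liver HepG2 cells: cis-element-driven reporters transfected, compound added for 24 h, transcripts amplified, fluorescently labelled and sized by capillary electrophoresis; curve fitting bidirectional against DMSO.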

Assay [4] is described as follows: ATG_M_32_CIS: Attagene CIS-FACTORIAL HepG2 Assay for M32 Transcription Factor (Internal Marker) (AID 2282949).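 Further: background control marker of the multiplexed CIS panel rather than a real target.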 Particulars: HepG2 Attagene cis-factorial M32 reporter, mRNA; actives raise or lower the signal. The procedure, abridged: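 Transient MRTU transfection of HepG2; 24 h compound treatment; TriZol RNA, oligo(dT) RT, reporter PCR, 6-FAM primer extension, HpaI cut, CE. Gain/loss of signal vs DMSO.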

A short description of assay [5]: ATG_M_06_CIS: Attagene CIS-FACTORIAL HepG2 Assay for M06 Transcription Factor (Internal Marker) (AID 2282950). The following applies: HepG2 Attagene CIS-FACTORIAL M06 internal marker reporter; actives raise or lower the signal. Summed up: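 Terse: HepG2, transient MRTU transfection (FuGene 6), 24 h dosing; total RNA, oligo(dT) RT, PCR, FAM label, HpaI cut, capillary electrophoresis; bidirectional fit vs DMSO baseline; background-control endpoint.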

Assay [6] concerns the target Hypoxia-inducible factor 1-alpha (Homo sapiens) (UniProt Q16665). Nature of the assay: ATG_HIF1a_CIS: Attagene CIS-FACTORIAL HepG2 Assay for human Hypoxia Inducible Factor 1 (HIF1A) (AID 2282951). Particulars: HepG2 Attagene cis-factorial HIF1a reporter transcription; actives raise or lower the signal. Summed up: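 Dosed 24 h, transfected HepG2 cells yielded total RNA whose reporter transcripts were RT-PCR-amplified and sized by capillary electrophoresis using fluorescent labelling; DMSO defined baseline, with gain and loss of signal both fitted.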

Assay [7] has as its target Hepatocyte nuclear factor 6 (Homo sapiens) (UniProt Q9UBC0). Nature of the assay: ATG_HNF6_CIS: Attagene CIS-FACTORIAL HepG2 Assay for human Hepatocyte Nuclear Factor 6 (HNF6) (AID 2282952). The following applies: HepG2 Attagene cis-factorial HNF6 reporter transcription; actives raise or lower the signal. Summed up: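 Endogenous factor activity read in transiently transfected HepG2 via promoter-regulated reporter transcripts. RNA harvested 24 h post-dosing, reverse-transcribed, PCR-amplified, FAM-labelled, HpaI-digested and resolved by capillary electrophoresis; fitted in both directions against DMSO.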

Assay [8] deals with Heat shock factor protein 1 (Homo sapiens) (UniProt Q00613). Put plainly: ATG_HSE_CIS: Attagene CIS-FACTORIAL HepG2 Assay for human Heat Shock Transcription Factor 1 (HSE) (AID 2282953). The following applies: HepG2 HSE cis-reporter, Attagene RNA transcription; actives raise or lower the signal. The procedure, abridged:
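Read-out: fluorescence of reporter-specific RT-PCR fragments separated by capillary electrophoresis. HepG2 carrying transfected cis-element reporter units; 24 h dosing; activity fitted in both directions relative to DMSO baseline.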

A short description of assay [9]: ATG_MRE_CIS: Attagene CIS-FACTORIAL HepG2 Assay for human Metal Responsive Element (MRE) (AID 2282954). Particulars: HepG2 MRE cis-reporter transcription, Attagene multiplex; actives raise or lower the signal. The procedure, abridged: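 Multiplexed cis-reporter assay in human HepG2 liver cells, 24 h incubation with test chemical. Reporter transcripts measured by RT-PCR and capillary electrophoresis; values from bidirectional curve fitting versus DMSO.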

Assay [10] is described as follows: ATG_PBREM_CIS: Attagene CIS-FACTORIAL HepG2 Assay for human Phenobarbital-responsive Enhancer Module (PBREM) (AID 2282955). The following applies: HepG2 PBREM cis-reporter, Attagene multiplexed transcription; actives raise or lower the signal. The procedure, abridged:
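Transfected liver-derived HepG2 cells exposed 24 h; PBREM reporter transcript quantified via RT-PCR and capillary electrophoresis, with activity in either direction referenced to DMSO.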

Assay [11] has as its target Paired box protein Pax-6 (Homo sapiens) (UniProt P26367). Put plainly: ATG_Pax6_CIS: Attagene CIS-FACTORIAL HepG2 Assay for human Paired Box 6 (PAX6) (AID 2282956). Particulars: HepG2 CIS-FACTORIAL PAX6 reporter transcription, RNA readout; actives raise or lower the signal. The procedure, abridged: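 Fluorescent RT-PCR products separated by capillary electrophoresis report PAX6-linked promoter mRNA in HepG2 cells 24 h post-dose. Curves fitted bidirectionally, DMSO as negative control.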

Assay [12] can be described thus: ATG_PXRE_CIS: Attagene CIS-FACTORIAL HepG2 Assay for human Pregnane X Receptor Element (PXRE) (AID 2282957). Particulars: HepG2 Attagene CIS-FACTORIAL PXRE reporter, mRNA; actives raise or lower the signal. The procedure, abridged:
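Reporter transcripts under endogenous PXR-responsive cis-regulation quantified from total RNA of transfected HepG2 cells 24 h post-dosing, via RT-PCR with fluorescent primer extension and capillary electrophoresis. Gain or loss of signal fitted against DMSO baseline.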

A short description of assay [13]: ATG_PPRE_CIS: Attagene CIS-FACTORIAL HepG2 Assay for human Peroxisome Proliferator-activated Response Element (PPRE) (AID 2282958). The following applies: HepG2 PPRE cis-element reporter, Attagene transcription factor profiling; actives raise or lower the signal. The procedure, abridged: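 Measured endpoint: PPRE-controlled reporter mRNA, detected by RT-PCR and capillary electrophoresis fluorescence, from transiently transfected HepG2 cells 24 h after dosing. Curves fitted in both directions using DMSO baseline.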

The nature of assay [14]: ATG_RORE_CIS: Attagene CIS-FACTORIAL HepG2 Assay for human RAR-related Orphan Receptor Element (RORE) (AID 2282959). Particulars: HepG2 Attagene cis-factorial RORE reporter, mRNA; actives raise or lower the signal. Summed up:
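Transiently transfected HepG2 reporter cells were treated 24 h. Reporter transcripts were detected by RT-PCR and capillary electrophoresis, with bidirectional fitting against DMSO.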

A short description of assay [15]: ATG_Sox_CIS: Attagene CIS-FACTORIAL HepG2 Assay for human SRY-box transcription factor (SOX) (AID 2282960). Particulars: HepG2 Attagene cis-factorial SOX reporter, mRNA; actives raise or lower the signal. The procedure, abridged:
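Gain- or loss-of-signal endpoint, fitted bidirectionally with DMSO as negative control. Based on reporter mRNA from transfected HepG2 cells harvested 24 h post-treatment and quantified via RT-PCR and capillary electrophoresis.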

Assay [16] addresses Transcription factor Sp1 (Homo sapiens) (UniProt P08047). Put plainly: ATG_Sp1_CIS: Attagene CIS-FACTORIAL HepG2 Assay for human Specificity Protein 1 (Sp1) (AID 2282961). Particulars: HepG2 Sp1 cis-reporter transcription, actives raise or lower the signal. Summed up: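 Endpoint reflects endogenous Sp1 transcriptional activity, not an exogenous fusion protein: HepG2 cells with transfected cis-regulated reporters, 24 h dosing, RT-PCR/capillary electrophoresis mRNA read-out, DMSO-normalised bidirectional fit.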

A short description of assay [17]: ATG_SREBP_CIS: Attagene CIS-FACTORIAL HepG2 Assay for human Sterol Regulatory Element Binding (SREBP) (AID 2282962). Particulars: HepG2 Attagene cis-factorial SREBP reporter, mRNA; actives raise or lower the signal. The procedure, abridged: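 Endogenous factor activity is measured in HepG2 through multiplexed reporter units under cis-element control. Following a 24 h incubation, reporter transcripts are reverse-transcribed, PCR-amplified and sized by capillary electrophoresis; activity is fitted in both directions relative to DMSO.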

For assay [18], the target named is Signal transducer and activator of transcription 3 (Homo sapiens) (UniProt P40763). Nature of the assay: ATG_STAT3_CIS: Attagene CIS-FACTORIAL HepG2 Assay for human Signal Transducer and Activator of Transcription 3 (STAT3) (AID 2282963). Particulars: HepG2, Attagene cis-factorial STAT3 reporter transcription; actives raise or lower the signal. The procedure, abridged: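 Cis-factorial format: endogenous transcription factors in HepG2 drive transfected reporter units. After 24 h treatment, reporter RNA was reverse-transcribed, amplified, FAM-labelled and HpaI-digested before CE analysis; activity scored in both directions against DMSO.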
Chain of Signal transducer and activator of transcription 3 (Homo sapiens) (P40763 whole entry, looked up): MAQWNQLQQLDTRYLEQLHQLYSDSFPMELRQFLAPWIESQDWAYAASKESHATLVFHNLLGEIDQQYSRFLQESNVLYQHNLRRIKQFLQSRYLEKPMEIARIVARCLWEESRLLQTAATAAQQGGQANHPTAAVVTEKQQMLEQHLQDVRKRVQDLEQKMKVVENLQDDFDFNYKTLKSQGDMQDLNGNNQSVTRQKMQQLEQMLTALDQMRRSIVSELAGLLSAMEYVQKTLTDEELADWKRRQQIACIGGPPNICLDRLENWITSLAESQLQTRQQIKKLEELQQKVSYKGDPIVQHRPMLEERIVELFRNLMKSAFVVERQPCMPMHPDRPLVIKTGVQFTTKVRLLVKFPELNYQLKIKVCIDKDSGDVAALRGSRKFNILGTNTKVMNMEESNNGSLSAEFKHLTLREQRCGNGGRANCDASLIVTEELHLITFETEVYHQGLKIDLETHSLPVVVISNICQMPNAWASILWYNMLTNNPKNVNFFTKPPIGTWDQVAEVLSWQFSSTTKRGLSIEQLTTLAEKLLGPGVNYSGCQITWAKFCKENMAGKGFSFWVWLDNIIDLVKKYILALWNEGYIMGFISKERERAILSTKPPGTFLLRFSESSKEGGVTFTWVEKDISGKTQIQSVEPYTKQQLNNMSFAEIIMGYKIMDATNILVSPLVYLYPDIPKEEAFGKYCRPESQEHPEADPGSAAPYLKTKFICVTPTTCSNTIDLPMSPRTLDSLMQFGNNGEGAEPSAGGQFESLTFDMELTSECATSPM

The nature of assay [19]: ATG_TA_CIS: Attagene CIS-FACTORIAL HepG2 Assay for human TA Basal Promoter (AID 2282964). The following applies: HepG2 Attagene CIS-factorial TA basal promoter reporter; actives raise or lower the signal. Summed up:
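Transfected HepG2, 24 h compound exposure; RNA → RT-PCR → FAM primer extension → HpaI cut → CE fluorescence. Gain/loss-of-signal fitted against DMSO negative control. Background-control readout.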

Assay [20] is described as follows: ATG_TCF_b_cat_CIS: Attagene CIS-FACTORIAL HepG2 Assay for human T-Cell-Factor with beta-catenin (TCF/b-cat) (AID 2282965). Particulars: HepG2 TCF/beta-catenin cis-reporter transcription, actives raise or lower the signal. Summed up: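 Endogenous transcription factor activity is captured through cis-promoter reporter constructs transiently introduced into human HepG2 liver cells. Induced reporter mRNA is measured after 24 h and fitted bidirectionally relative to DMSO.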

Chain of Heat shock factor protein 1 (Homo sapiens) (Q00613 whole entry, looked up, the tested form may be a part): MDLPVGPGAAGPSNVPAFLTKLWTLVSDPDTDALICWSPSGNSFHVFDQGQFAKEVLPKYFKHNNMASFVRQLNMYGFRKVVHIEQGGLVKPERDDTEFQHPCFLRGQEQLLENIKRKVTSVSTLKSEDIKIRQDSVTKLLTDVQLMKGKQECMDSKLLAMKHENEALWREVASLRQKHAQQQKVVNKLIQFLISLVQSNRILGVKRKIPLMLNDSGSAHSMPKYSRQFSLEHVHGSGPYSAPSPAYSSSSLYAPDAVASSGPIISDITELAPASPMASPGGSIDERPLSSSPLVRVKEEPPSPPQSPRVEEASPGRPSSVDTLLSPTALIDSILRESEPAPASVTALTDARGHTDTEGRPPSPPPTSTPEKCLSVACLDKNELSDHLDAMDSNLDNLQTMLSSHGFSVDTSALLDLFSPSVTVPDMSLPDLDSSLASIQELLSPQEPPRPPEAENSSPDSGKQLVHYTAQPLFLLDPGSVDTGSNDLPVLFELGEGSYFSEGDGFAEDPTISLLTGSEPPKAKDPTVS
Chain of Hypoxia-inducible factor 1-alpha (Homo sapiens) (Q16665 whole entry, looked up): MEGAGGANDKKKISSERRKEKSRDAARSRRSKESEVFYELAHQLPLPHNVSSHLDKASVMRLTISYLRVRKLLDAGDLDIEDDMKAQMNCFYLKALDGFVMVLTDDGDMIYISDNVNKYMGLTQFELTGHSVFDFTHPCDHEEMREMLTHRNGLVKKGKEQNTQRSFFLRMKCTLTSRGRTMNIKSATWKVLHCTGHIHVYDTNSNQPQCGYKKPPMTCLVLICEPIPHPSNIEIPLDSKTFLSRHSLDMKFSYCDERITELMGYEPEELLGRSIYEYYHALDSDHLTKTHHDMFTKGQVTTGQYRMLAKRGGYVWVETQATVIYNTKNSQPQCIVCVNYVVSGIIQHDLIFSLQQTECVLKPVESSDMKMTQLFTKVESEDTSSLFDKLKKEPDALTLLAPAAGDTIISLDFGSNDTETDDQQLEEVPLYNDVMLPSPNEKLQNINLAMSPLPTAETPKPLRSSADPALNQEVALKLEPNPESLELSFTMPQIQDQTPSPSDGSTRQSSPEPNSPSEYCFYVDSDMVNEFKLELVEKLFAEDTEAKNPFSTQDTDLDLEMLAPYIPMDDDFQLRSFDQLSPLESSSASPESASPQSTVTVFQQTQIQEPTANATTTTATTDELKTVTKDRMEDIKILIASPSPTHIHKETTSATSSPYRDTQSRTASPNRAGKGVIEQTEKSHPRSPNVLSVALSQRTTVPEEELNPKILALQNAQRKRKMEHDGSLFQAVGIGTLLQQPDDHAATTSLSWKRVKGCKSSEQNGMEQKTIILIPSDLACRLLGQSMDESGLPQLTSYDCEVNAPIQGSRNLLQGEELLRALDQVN
Chain of Transcription factor Sp1 (Homo sapiens) (P08047 whole entry, looked up, the tested form may be a part): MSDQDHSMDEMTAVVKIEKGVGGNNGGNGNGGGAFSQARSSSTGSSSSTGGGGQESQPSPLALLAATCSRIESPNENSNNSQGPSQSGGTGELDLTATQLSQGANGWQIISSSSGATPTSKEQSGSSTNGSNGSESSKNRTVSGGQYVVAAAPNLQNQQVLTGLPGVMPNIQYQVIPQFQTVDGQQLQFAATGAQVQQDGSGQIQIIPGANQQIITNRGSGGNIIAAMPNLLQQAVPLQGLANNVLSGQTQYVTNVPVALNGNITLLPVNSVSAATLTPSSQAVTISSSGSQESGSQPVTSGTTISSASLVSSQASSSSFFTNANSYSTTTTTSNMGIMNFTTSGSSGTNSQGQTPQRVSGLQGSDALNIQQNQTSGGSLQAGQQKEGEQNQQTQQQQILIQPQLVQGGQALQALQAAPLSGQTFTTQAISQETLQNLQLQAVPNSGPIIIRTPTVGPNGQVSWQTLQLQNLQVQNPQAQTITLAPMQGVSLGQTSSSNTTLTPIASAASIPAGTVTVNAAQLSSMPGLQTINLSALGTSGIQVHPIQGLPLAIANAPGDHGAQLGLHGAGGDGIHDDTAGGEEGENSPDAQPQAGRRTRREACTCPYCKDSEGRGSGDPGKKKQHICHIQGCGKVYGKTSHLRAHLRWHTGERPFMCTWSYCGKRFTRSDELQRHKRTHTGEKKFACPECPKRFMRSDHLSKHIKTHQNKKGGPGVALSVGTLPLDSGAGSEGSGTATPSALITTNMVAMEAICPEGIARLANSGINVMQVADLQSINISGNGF
Chain of Hepatocyte nuclear factor 6 (Homo sapiens) (Q9UBC0 whole entry, looked up): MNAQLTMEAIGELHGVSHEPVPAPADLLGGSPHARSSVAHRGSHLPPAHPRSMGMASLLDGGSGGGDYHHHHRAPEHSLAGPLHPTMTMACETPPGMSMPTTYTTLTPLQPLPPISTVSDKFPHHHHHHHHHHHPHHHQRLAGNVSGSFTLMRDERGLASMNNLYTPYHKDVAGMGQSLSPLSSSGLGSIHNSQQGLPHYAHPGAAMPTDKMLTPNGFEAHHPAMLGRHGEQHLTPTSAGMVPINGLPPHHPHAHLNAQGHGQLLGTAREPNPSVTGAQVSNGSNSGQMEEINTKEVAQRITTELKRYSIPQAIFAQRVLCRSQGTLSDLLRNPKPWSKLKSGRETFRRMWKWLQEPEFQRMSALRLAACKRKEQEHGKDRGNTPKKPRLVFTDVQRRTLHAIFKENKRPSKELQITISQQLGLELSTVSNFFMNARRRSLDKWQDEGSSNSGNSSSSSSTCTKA
Chain of Paired box protein Pax-6 (Homo sapiens) (P26367 whole entry, looked up): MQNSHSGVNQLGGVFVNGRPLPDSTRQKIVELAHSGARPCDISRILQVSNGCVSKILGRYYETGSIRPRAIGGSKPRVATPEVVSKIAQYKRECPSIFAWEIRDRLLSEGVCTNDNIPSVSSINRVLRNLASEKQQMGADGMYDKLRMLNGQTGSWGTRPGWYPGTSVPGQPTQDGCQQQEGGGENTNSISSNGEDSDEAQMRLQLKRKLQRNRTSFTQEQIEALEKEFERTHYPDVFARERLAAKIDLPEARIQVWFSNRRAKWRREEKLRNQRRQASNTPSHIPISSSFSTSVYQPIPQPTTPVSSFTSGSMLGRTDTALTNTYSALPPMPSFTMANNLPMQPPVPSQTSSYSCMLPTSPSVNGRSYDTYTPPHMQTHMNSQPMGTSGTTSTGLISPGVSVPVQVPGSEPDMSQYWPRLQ

Usually AC50 stands for the concentration at which the activity in the assay is half-maximal. `O=P(OCCCl)(OCCCl)OCCCl`: the result in assay [1], in assay [2], in [3], in assay [4], in assay [5] and in assay [6] was inactive. Further, the compound was classed as inactive in assay [7], in assay [8], in assay [9], in assay [10], in [11] and in [13]. In addition, the call in [14], in assay [15], in assay [16], in assay [17], in assay [18] and in assay [19] was inactive. In addition, the call in assay [20] was inactive. In [12], the AC50 was 43.6 µM (active).
For the compound `C[C@]12C=CC3=C4CCC(=O)C=C4CC[C@H]3[C@@H]1CC[C@@H]2O`, the AC50 is 760 nM (active) and 26.7 µM (active) and 26.8 µM (active) in assay [1]; 59.8 µM (active) [middle of 4 runs] in assay [3]; 100 µM (active) and 44.5 µM (active) and 52.5 µM (active) in assay [9]; 40.2 µM (active) and 57.3 µM (active) in [12]; 26.8 µM (active) in assay [13]; 20.1 µM (active) in [14]. In addition, the AC50 in assay [16] is 8.08 µM (active); in assay [17] it was 4.15 µM (active); in assay [20], 47.7 µM (active) and 33.4 µM (active) and 19.4 µM (active). Also, the result in [1], in [3], in assay [4], in [5], in assay [6] and in assay [7] was inactive. Further, the compound was classed as inactive in assay [8], in assay [9], in assay [10], in assay [12], in assay [13] and in assay [14]. Besides, the call in assay [15], in [16], in [17], in assay [18], in [19] and in [20] was inactive.
As for `Clc1ccc(C(c2ccc(Cl)cc2)C(Cl)Cl)cc1`, the AC50 was 21.2 µM (active) in assay [1]; 49.4 µM (active) in [3]; 51.7 µM (active) in assay [8]; 50.6 µM (active) in assay [9]; 56.8 µM (active) in assay [10]; 8.73 µM (active) in [12]. In addition, the AC50 in [16] is 59.8 µM (active); in assay [17], 56.4 µM (active). Further, the outcome in assay [2], in [4], in assay [5], in assay [6], in [7] and in [13] was inactive. Besides, the result in assay [14], in assay [15], in [19] and in assay [20] was inactive.
